# According to ChEMBL document CHEMBL3988442, “University of Dundee, Small-Polar-MMV Screening Library” (2021):
# Out of some 48,000 compounds screened, about 13,000 (27%) showed an effect of 50% or more. This is one part of the list.
# System: Wolbachia pipientis
# Assay: Anti-Wolbachia Cell-Based Screen
# Format: functional
# Design: scale not given: in the data most compounds retested in dose-response had high values
# Settings: 5 µM
row,SMILES,Percent Effect [%]
1,c1cnc(NCc2noc3c2CN(c2cnccn2)CC3)nc1,99.25
2,C[C@@H]1CN(C2Cc3ccccc3C2)CC[C@@]1(O)C1CCOCC1,82.39
3,O=C(CN1CCN(C(=O)c2cccc(-c3ccoc3)c2)CC1)C1CC1,-1.743
4,CCn1cc(N)c(-c2nnc3n2CCCC3)n1,106
5,CCn1c(N)nc2cc(C(=O)N3Cc4ccccc4C3)cnc21,-3.386
6,O=C(O)C(F)(F)F.O=C1[C@H]2CN(CC3CCOCC3)C[C@H]2CN1c1ccsc1,-12.76
7,Cc1cc(CS(=O)(=O)NC2CCCc3ccccc32)on1 (stereo unspecified),-2.074
8,COc1ccccc1CC1CCCN(C(=O)c2n[nH]c3c2CCC3)C1 (stereo unspecified),-10.41
9,Cc1nc(NC(=O)CCc2c(C)nc3cc(O)nn3c2C)sc1C,101.2
10,COCCOc1ccccc1CNCc1c(C)nn(C)c1N(C)C,3.924
11,Cc1nc(C)n(C2CCCN(C(=O)c3cnc[nH]3)C2)n1 (stereo unspecified),5.274
12,CCOCc1ccccc1NC(=O)NCC(C)(O)c1cc(C)oc1C (stereo unspecified),-7.22
13,Cc1oc(C(=O)O)cc1S(=O)(=O)Nc1cc(Br)ccc1F,94.97
14,CCn1ccnc1CNCC1CCN(CC(O)c2ccccc2)CC1 (stereo unspecified),-5.873
15,c1ccc(Cn2cc(CNc3ncnc4c3CCNCC4)cn2)cc1,100.8
16,Nc1nc(CCC(=O)N2C[C@@H](CN3CCCC3)C[C@H](CO)C2)n[nH]1,-12.43
17,COc1cccc(C(C(=O)O)N(C)Cc2ccc(C)o2)c1 (stereo unspecified),105.1
18,CCN1CC2(CCCCN2C(=O)C2CCCCC2)CC1=O (stereo unspecified),-14.04
19,CNC(=O)N1CCC2(CC1)C(=O)N(C)c1c(F)cccc12,16.38
20,CC(C)(C)OC(=O)NCC1CCCCN1Cc1cccc(C(N)=O)c1 (stereo unspecified),-2.516
21,CC(=O)NC1CCCN(Cc2ccc(-n3ccnc3)cc2)C1 (stereo unspecified),4.103
22,CN(Cc1ccc(F)cc1)C(=O)CN1CCCC(Cn2cncn2)C1 (stereo unspecified),-5.404
23,O=C(NCCCSC1CCCCC1)C1NCCc2[nH]cnc21 (stereo unspecified),-0.8236
24,CN(C)C(=O)CNS(=O)(=O)c1cc(Br)ccc1F,0.0286
25,CN(Cc1ccco1)c1ccc(-c2nccn2C)nn1,-4.631
26,Cc1ccc(Sc2ccc(N3CCC(C(=O)O)CC3)nn2)cc1,6.07

row,SMILES,Percent Effect [%]
1,NCC1CCCN(c2nc(-c3ccccc3)nc3c2CCNCC3)C1 (stereo unspecified),-16.76
2,CC(=O)c1ccc(OCC(C)O)cc1O (stereo unspecified),100.7
3,CCn1cnnc1CNC(=O)N1CCOC(c2ccc(F)cc2)C1 (stereo unspecified),-19.34
4,N[C@@H]1CC[C@H](C(=O)NCc2ccc3nonc3c2)C1,-14.66
5,Cc1cc(C(=O)N2CCC3(CC2)CC(c2cccnc2)C(=O)N3C)no1.O=C(O)C(F)(F)F (stereo unspecified),1.086
6,CNS(=O)(=O)c1ccc(C(=O)N2CCCC(n3cccn3)C2)cc1 (stereo unspecified),-7.031
7,O=C(NCC1CCCO1)c1coc(Cn2cnc3ccccc32)n1 (stereo unspecified),1.583
8,Cc1ccccc1C(C(=O)N(C)Cc1cnn(C)c1)N(C)C (stereo unspecified),-13.96
9,COc1ccccc1CC(=O)N1CCC(NCc2cccnc2)CC1,-3.091
10,COc1ccc(CCC(=O)NCCN2CCC(c3cccs3)CC2)cc1,160.9
11,O=C1CN(Cc2nnc(-c3ccc(Br)o3)o2)CCN1,-7.381
12,CO[C@H]1CNC[C@@H]1NC(=O)c1cc(C)nc2c(C)cc(C)cc12,0.2692
13,COC(=O)[C@@H]1C[C@H](NC(=O)c2cc(=O)[nH]c3ccc(C)cc23)CN1C,103.5
14,O=S(=O)(CCNCc1cc(O)c2cc(F)ccc2n1)N1CCCC1,-19.62
15,CC(=O)N[C@@H]1CN(c2nc(C(N)=O)cs2)C[C@H]1c1ccc(C)o1,3.94
16,CC(C)NC(=O)N1CCCC(c2nnc(CN3CCOCC3)n2C)C1 (stereo unspecified),7.81
17,CC(C)Nc1nc2c(cc1C(=O)NCC1CC1)CCN(C)CC2.O=C(O)C(F)(F)F.O=C(O)C(F)(F)F,0.01551
18,Cc1nc(CN2CCC3(CCN(Cc4cnn(C)c4)C3)C2=O)cs1 (stereo unspecified),104.5
19,COc1ncc(C(=O)NCc2ccccc2)cn1,-10.01
20,Cc1cnn(CCNCc2c(C)nn(Cc3ccccc3)c2C)c1,-5.977
21,O=C(Nc1cccnc1)NC1CCN(c2ccccc2OC(F)F)C1 (stereo unspecified),-19.82
22,CC[C@H](Nc1nc(C(C)C)nc2c1cnn2C)c1ccccc1,-13.66
23,CCN1c2ccc(-c3cncn3CCCn3ccnc3C)cc2CC1C.Cl (stereo unspecified),77.37
24,Cc1cc(CNC(=O)NCc2ccccc2N2CCOCC2)no1,-16.89
25,CC(C)Cn1cncc1CNC(=O)c1cccc(Cn2cccn2)c1,0.1096
